Experimental findings from PubChem BioAssay AID1903 (Southern Research Specialized Biocontainment Screening …, 2009) are described below.

Structures are written as SMILES. Screen size: about 310,000 compounds; about 1,200 (0.39%) were called active. Not all results are given here. Measured potencies and affinities stand elsewhere. Values without a mark were called inactive. The rule behind the calls is not given here.

In this assay the target is Large T antigen (Simian virus 40) (UniProt P03070). The assay can be described thus: TAg ATPase/helicase activity blockers – biochemical (AID 1903). As to conditions: SV40 large T antigen ATPase/helicase inhibition assay; at 20 µM; active compounds read high.
Chain of Large T antigen (Simian virus 40) (P03070 whole entry, looked up): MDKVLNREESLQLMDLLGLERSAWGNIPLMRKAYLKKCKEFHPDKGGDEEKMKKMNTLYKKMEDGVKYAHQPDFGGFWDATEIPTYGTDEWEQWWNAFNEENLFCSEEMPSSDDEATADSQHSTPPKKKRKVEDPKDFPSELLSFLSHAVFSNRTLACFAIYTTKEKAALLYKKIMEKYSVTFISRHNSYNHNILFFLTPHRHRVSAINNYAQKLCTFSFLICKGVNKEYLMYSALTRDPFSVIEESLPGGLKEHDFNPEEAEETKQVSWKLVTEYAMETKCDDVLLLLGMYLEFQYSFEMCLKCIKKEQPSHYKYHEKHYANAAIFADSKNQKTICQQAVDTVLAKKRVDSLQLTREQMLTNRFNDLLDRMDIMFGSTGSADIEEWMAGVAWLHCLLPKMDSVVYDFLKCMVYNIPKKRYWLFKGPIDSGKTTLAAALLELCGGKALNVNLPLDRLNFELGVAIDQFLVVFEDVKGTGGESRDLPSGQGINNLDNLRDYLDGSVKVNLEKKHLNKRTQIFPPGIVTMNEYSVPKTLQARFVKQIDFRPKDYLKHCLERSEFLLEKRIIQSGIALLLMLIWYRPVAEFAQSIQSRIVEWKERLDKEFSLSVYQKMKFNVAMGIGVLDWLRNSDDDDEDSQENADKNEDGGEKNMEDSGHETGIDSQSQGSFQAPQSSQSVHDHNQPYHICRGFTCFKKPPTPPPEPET
Regarding `COCCOc1ccc(C(F)(F)F)cc1NC(=O)c1ccc(C(F)(F)F)cc1`, the inhibition is 2.65%.

On to `Oc1ccc(Oc2ccc(Oc3ccc(O)cc3)cc2)cc1`, for which the inhibition is 11.2%.

On to `C=C(c1ccc(O)cc1)c1ccc(O)cc1`, for which the inhibition is 12.5%.

For the compound `COc1ccc2[nH]c(C(=O)NCCc3ccccc3)cc2c1`, the inhibition was 6.64%.

Turning to `CCOC(=O)N1CCN(c2ccc(Cl)cc2)CC1`, the inhibition was 24.6%.

Turning to `O=C(CCSc1ccc(Cl)cc1)N1CCOCC1`, the inhibition is 23.4%.

In the case of `CCOC(=O)N1CCN(c2ccc([N+](=O)[O-])cc2)CC1`, the inhibition is 5.56%.

As for `O=C(CCSc1ccccc1)N1CCN(c2ccccc2)CC1`, the inhibition was 8.73%.

As to `Cc1ccc(OCCC(=O)OCC(=O)N2CCN(S(=O)(=O)c3ccc(Cl)cc3)CC2)cc1`, the inhibition is 30.2%.

With `Cc1ccc(OCCC(=O)OCC(=O)N2CCN(S(=O)(=O)c3ccc(C)cc3)CC2)cc1`, the inhibition is 10.3%.

As for `O=C(CCCOc1ccccc1)N1CCN(c2ccccc2)CC1`, the inhibition was -0.15%.

Regarding `O=C(CCCOc1ccccc1)N1CCN(c2ccc(F)cc2)CC1`, the inhibition is 0.74%.

As for `COc1ccc(OC)c(CCNC(=O)c2ccc3c(c2)N(Cc2ccccc2)CCS3)c1`, the inhibition is -0.13%.

Regarding `O=C(CNC(=O)c1cccc(F)c1)OCC(=O)N1CCCc2ccccc21`, the inhibition was 7.9%.

In the case of `Cc1ccc(NS(=O)(=O)c2ccc(CCC(=O)NCCCOC(C)C)cc2)cc1`, the inhibition was 5.53%.

For `COc1ccc(S(=O)(=O)c2nnn(-c3cccc(OC)c3)c2N)cc1`, the inhibition was 22.2%.

In the case of `O=[N+]([O-])c1ccc(-n2cccc2/C=N/Nc2nc(N3CCCCC3)nc(N3CCCCC3)n2)cc1`, the inhibition is 9.66%.

Turning to `O=C(CNC(=O)c1ccccc1F)OCC(=O)N1CCCCC1`, the inhibition is 7.93%.

On to `Cc1cc(C)c(S(=O)(=O)c2ccccc2C)c(N(C)C)n1`, for which the inhibition was 21.5%.

Consider `COc1cc(/C=C2\SC(=S)N(CCC(=O)Nc3ccc(O)cc3)C2=O)cc(OC)c1OC`, for which the inhibition was 5.27%.

For the compound `O=C(Nc1ccc2c(c1)OCO2)c1ccc(NC2CC2)c([N+](=O)[O-])c1`, the inhibition was 12.5%.

With `CCn1c(-c2nn(-c3ccccc3)ccc2=O)n[nH]c1=S`, the inhibition is 9.69%.

For `COc1ccc(NS(=O)(=O)c2cccc(C(=O)NCC(c3ccccc3OC)N3CCCC3)c2)cc1` (stereo unspecified), the inhibition was 5.32%.

On to `O=C(COc1cccc(C(F)(F)F)c1)N1CCN(c2ccccc2O)CC1`, for which the inhibition is 22.7%.

As to `COc1ccc(OCC(=O)N2CCN(c3cccc(C(F)(F)F)c3)CC2)cc1`, the inhibition is 17%.

Turning to `COc1ccc(N2CCN(C(=O)COC(=O)CCOc3ccc(C)cc3)CC2)cc1`, the inhibition is 10.6%.

Take `COc1cc(OC)cc(C(=O)NCC(=O)N2CCCCC2)c1`: the inhibition was 4.74%.

With `COc1ccc(C(=O)NCC(=O)N2CCN(c3ccc(Cl)cc3)CC2)cc1`, the inhibition is 10.9%.

On to `O=C(C1CC1)N1CCN(c2ccc(F)cc2)CC1`, for which the inhibition is 2.25%.

As for `O=C(C1CC1)N1CCN(c2ccc([N+](=O)[O-])cc2)CC1`, the inhibition is 12.1%.

For `Cc1ccc(OCCCC(=O)N2CCOCC2)cc1`, the inhibition was 0.37%.

On to `c1ccc(Nc2nc(-c3ccccc3)ns2)cc1`, for which the inhibition is -2.89%.

Consider `CSc1nnc2c(n1)OC(c1cccn1C)N(C(C)=O)c1ccccc1-2` (stereo unspecified), for which the inhibition was 15.3%.

Consider `Cn1cnc(S(=O)(=O)NCc2ccccc2)c1`, for which the inhibition is 6.21%.

For `Cc1ccc(C(=O)Nc2ccc(S(=O)(=O)N3CCOCC3)cc2)cc1C`, the inhibition is 0.36%.

Take `O=C(CNC(=O)c1ccc(Br)cc1)OCC(=O)c1ccccc1`: the inhibition was 11.9%.

In the case of `Cc1ccc(C(=O)NCC(=O)N2CCN(c3ncccn3)CC2)s1`, the inhibition was -1.43%.

With `O=C(NCc1ccco1)C(c1ccncc1)N(C(=O)Cc1cccs1)c1ccccc1` (stereo unspecified), the inhibition was 7.67%.

As to `Cc1cccc(Nc2ncc3c(n2)CC(C)CC3=O)c1` (stereo unspecified), the inhibition is 7.64%.

Turning to `CCOc1ccccc1NC(=S)N1CCN(c2ccccc2)CC1`, the inhibition is 3.57%.

As for `CCOc1ccccc1NC(=S)N1CCN(c2ccc(OC)cc2)CC1`, the inhibition is 7.58%.

As for `CN(Cc1ccco1)S(=O)(=O)c1ccc(CN2C(=O)c3cccnc3C2=O)s1`, the inhibition was 16.5%.

On to `COc1ccc(N2CCC(CNC(=O)Nc3ccc(C)c(C)c3)C2)cc1` (stereo unspecified), for which the inhibition was 9.39%.

Turning to `COc1ccc(N2CCC(CNC(=S)Nc3cccc(OC)c3)C2)cc1` (stereo unspecified), the inhibition is 19.4%.

For the compound `CCOc1ccc(NC(=O)NCC2CCN(c3ccc(OC)cc3)C2)cc1` (stereo unspecified), the inhibition was 22.4%.

For `COc1ccc(N2CCC(CNC(=O)Nc3ccc(Cl)cc3)C2)cc1` (stereo unspecified), the inhibition was 21.5%.

Regarding `CC(C)CN(C(=O)COC(=O)C1CC1)c1c(N)n(Cc2ccccc2)c(=O)[nH]c1=O`, the inhibition is 17.3%.

Take `Cc1c(Cl)cccc1NC(=O)CN1CCC(NC(=O)C2CCCCC2)CC1`: the inhibition was 8.83%.

Take `NC(=Nc1ccccc1)Nc1ccccc1`: the inhibition is 15.7%.

As for `COc1ccc(OCC(=O)Nc2cccc(OC)c2)cc1`, the inhibition was 2.29%.

As for `CC(=Nc1ccccc1)Nc1ccccc1`, the inhibition is 9.53%.

In the case of `COc1cccc(NC(=O)CCC(=O)Nc2cccc(OC)c2)c1`, the inhibition is 11.8%.

Regarding `NC(=O)C[n+]1cccc(/C=N/O)c1`, the inhibition is 2.56%.

`c1ccc(-c2nn3c(Cn4cnc5ccccc54)nnc3s2)cc1`: the inhibition is -0.363%.

Take `COc1cc(/C=C2\SC(=S)N(C(C(=O)O)c3ccccc3)C2=O)cc(OC)c1OC` (stereo unspecified): the inhibition was 27.9%.

Take `O=C(O)C(c1ccccc1)N1C(=O)/C(=C/c2cccs2)SC1=S` (stereo unspecified): the inhibition was 19.8%.

As for `CCOc1ccc(/C=C2/SC(=S)N(C(C(=O)O)c3ccccc3)C2=O)cc1OCC` (stereo unspecified), the inhibition is 19%.

For `COc1cccc(/C=C2\SC(=S)N(C(Cc3ccccc3)C(=O)O)C2=O)c1` (stereo unspecified), the inhibition was 33.3%.

In the case of `CCOc1ccc(/C=C2\SC(=S)N(C(C(=O)O)c3ccccc3)C2=O)cc1OC` (stereo unspecified), the inhibition was 23.8%.

In the case of `COc1ccc(/C=C2\SC(=S)N(C(Cc3ccccc3)C(=O)O)C2=O)cc1` (stereo unspecified), the inhibition is -3.2%.

On to `Cc1ccc(NS(=O)(=O)c2cc(C(=O)N(C)C)ccc2C)cc1C`, for which the inhibition is 7.8%.
